The record followed here is PubChem BioAssay (NCATS).

Inconclusive results are not listed. Where a call stands in place of a potency, no number is given. Activity calls are given as the source filed them. Unless noted, calls come from the whole dose curve; as a rule, active = well fitted activation curve with a large enough effect; inconclusive = small, poorly fitted or top-dose-only effect; inactive = no such curve, though single readings can be large or run the other way.

Parathyroid hormone/parathyroid hormone-related peptide receptor (Homo sapiens), sequence (Q03431 whole entry, looked up): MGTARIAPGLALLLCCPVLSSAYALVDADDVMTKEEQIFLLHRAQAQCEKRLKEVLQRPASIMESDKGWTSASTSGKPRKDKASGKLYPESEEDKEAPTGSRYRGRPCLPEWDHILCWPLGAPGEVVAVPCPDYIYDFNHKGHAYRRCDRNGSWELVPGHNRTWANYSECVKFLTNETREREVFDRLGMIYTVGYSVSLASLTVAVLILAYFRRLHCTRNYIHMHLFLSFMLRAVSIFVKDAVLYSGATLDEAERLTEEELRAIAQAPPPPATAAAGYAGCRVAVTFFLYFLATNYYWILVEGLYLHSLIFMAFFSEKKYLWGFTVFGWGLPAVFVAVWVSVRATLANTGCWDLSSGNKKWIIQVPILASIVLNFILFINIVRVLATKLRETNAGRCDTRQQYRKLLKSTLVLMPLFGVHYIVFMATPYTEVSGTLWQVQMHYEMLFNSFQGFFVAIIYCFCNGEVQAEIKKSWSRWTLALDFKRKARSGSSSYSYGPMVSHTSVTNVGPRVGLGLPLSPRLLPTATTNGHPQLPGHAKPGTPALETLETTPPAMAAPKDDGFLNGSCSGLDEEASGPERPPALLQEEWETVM

The first assay concerns the target Parathyroid hormone/parathyroid hormone-related peptide receptor (Homo sapiens) (UniProt Q03431). In words: qHTS for PTHR1 Agonists: Optimization Screen against the NCGC LOPAC library (AID 1347079).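 Note: GloSensor cAMP luminescence in HEK-293 GP2 cells expressing human PTHR1 with IBMX.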 The settings on record: HEK293 GP2 PTHR1 GloSensor cAMP luminescence, 1 h; series mostly up to 57.1 µM. A digest of the protocol:
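Compounds were tested across a qHTS titration. PTHR1-expressing GP2 cells report cAMP rises via GloSensor luminescence after 1 hr compound exposure at 37C with IBMX present.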
In general terms: qHTS replaces the single test concentration by a dilution series.
Take `C=CCN1C[C@@H](C)N([C@H](c2ccc(C(=O)N(CC)CC)cc2)c2cccc(OC)c2)C[C@@H]1C`: the Potency result was “inactive”.
As for `CCS(=O)(=O)Nc1cccc(C(=C2CCCCC2)c2cnc[nH]2)c1`, the Potency result is “inactive”.
In the case of `COc1ccc2c(c1)/C(=C/c1cnc[nH]1)C(=O)N2`, the Potency result is “inactive”.
Consider `OCc1cnc[nH]1`, for which the Potency result was “inactive”.
For the compound `O=[N+]([O-])c1ccc2nc(N3CCNCC3)ccc2c1`, the Potency result is “inactive”.
As to `CCN1C[C@@]2(COC)C3[C@@H](OC)C4[C@@H]1C3([C@@H]1C[C@]3(O)[C@H](OC(=O)c5ccccc5)[C@@H]1[C@]4(OC(C)=O)[C@@H](O)[C@@H]3OC)[C@H](OC)C[C@H]2O`, the Potency entry was “inactive”.
For `CCn1cnc2c(Nc3cccc(Cl)c3)nc(N[C@@H]3CCCC[C@@H]3N)nc21`, the Potency entry is “inactive”.
In the case of `CN1CCc2cccc(Cl)c2CC1`, the Potency entry was “inactive”.
Turning to `NCC(O)c1cc(O)c(O)cc1F` (stereo not given), the Potency entry was “inactive”.
With `C[C@H](N)CN1CCc2ccc(Br)cc21`, the Potency result was “inactive”.
With `Ic1ccccc1CNC1C2CCN(CC2)C1C(c1ccccc1)c1ccccc1` (stereo not given), the Potency result is “inactive”.
Take `NC(=O)c1ccc(OCC(O)CN2CC=C(c3ccc(F)cc3)CC2)cc1` (stereo not given): the Potency result was “inactive”.
On to `CCN(CCCl)Cc1ccccc1Br`, for which the Potency entry was “inactive”.
On to `C=CCN1CC[C@]23c4c5ccc(O)c4O[C@@H]2/C(=N/N=C2\CC[C@@]4(O)C6Cc7ccc(O)c8c7[C@@]4(CCN6CC=C)[C@@H]2O8)CC[C@@]3(O)C1C5`, for which the Potency result was “inactive”.
The same measure, in the same setting: as for `CC(=O)NBr`, the entry is “inactive”; as for `C[C@]12Cc3cn4c(nc3C=C1CCC1C2CC[C@@]2(C)[C@H]1CC[C@@]2(O)C#N)nc1ccccc14` (stereo not given in full), “inactive”; as for `CCCN1CCC[C@@H](c2cccc(O)c2)C1`, “inactive”.
On the same count and under the same terms, as for `COc1cc(CC(C)N)c(OC)cc1I` (stereo not given), the entry is “inactive”.
Take `CNc1ccc2oc(C[C@H]3O[C@@]4(CC[C@H]3C)O[C@H]([C@H](C)C(=O)c3ccc[nH]3)[C@H](C)C[C@H]4C)nc2c1C(=O)O`: the Potency entry is “inactive”.
On the same count and under the same terms, as for `CC(=O)c1c(O)c(C)c(O)c(Cc2c(O)c3c(c(C(=O)/C=C/c4ccccc4)c2O)OC(C)(C)C=C3)c1O`, the entry is “inactive”; as for `C[C@H](N)Cc1cccc(C(F)(F)F)c1`, “inactive”.
Regarding `NC(=O)COc1c(F)cc(SCCNS(=O)(=O)c2ccccc2)cc1F`, the Potency result was “inactive”.
`CC(C)(C)c1o[nH]c(=O)c1CC(N)C(=O)O` (stereo not given): the Potency result was “inactive”.
As for `C[C@@H]1[C@@H]2Cc3ccc(O)cc3[C@@]1(C)CCN2CC1CC1`, the Potency result is “inactive”.
The same measure, in the same setting: for `NC(Cc1ccc(N(CCCl)CCCl)cc1)C(=O)O` (stereo not given) the value was “inactive”.
As to `CC(N)c1cccc(Cl)c1Cl` (stereo not given), the Potency entry is “inactive”.
Regarding `NNC(=O)c1ccc(O)cc1`, the Potency result was “inactive”.
On to `C[N+]1(C)CCN(c2ccccc2)CC1`, for which the Potency result was “inactive”.
`CCCN(CCC)C1CCc2cccc(O)c2C1` (stereo not given): the Potency entry is “inactive”.
Turning to `CC1(C(=O)O)C2CCC(O2)C1(C)C(=O)O` (stereo not given), the Potency result is “inactive”.
Turning to `CN(C(=O)Cc1ccc(Cl)c(Cl)c1)C(CN1CCCC1)c1cccc(OCC(=O)O)c1` (stereo not given), the Potency entry was “inactive”.
`CC(C)(C)c1cc(C=C(C#N)C#N)cc(C(C)(C)C)c1O`: the Potency entry is “inactive”.
Same read-out and setting: as for `C[N+](C)(C)CC#CCN1CCCC1=O`, the entry is “inactive”; as for `COc1ccc2[nH]cc(CCN)c2c1`, “inactive”.
As to `COc1ccc2c(c1)C13CCCCC1C(C2)N(C)CC3` (stereo not given), the Potency entry is “inactive”.
Turning to `COc1ccc(OC)c(C(O)C(C)N)c1` (stereo not given), the Potency result was “inactive”.

Tested on in a further assay: not listed separately
In words: qHTS for Inhibitors of the Functional Ribonucleoprotein Complex (vRNP) of Lassa (LASV) Arenavirus: LASV Primary Screen - GLuc reporter signal (AID 1347082; calls by dose curve; tested in HEK293 reporter line; note: nearly all actives have a fitted effect of over 60% in size; note: potency is the fitted concentration of half-maximal effect). The settings on record: LASV minigenome vRNP, Gaussia luciferase reporter; series mostly up to 57.5 µM.
For `CCS(=O)(=O)Nc1cccc(C(=C2CCCCC2)c2cnc[nH]2)c1`, the Potency result was “inactive”.
For `OCc1cnc[nH]1`, the Potency result was “inactive”.
Take `O=[N+]([O-])c1ccc2nc(N3CCNCC3)ccc2c1`: the Potency result is “inactive”.
As to `CCN1C[C@@]2(COC)C3[C@@H](OC)C4[C@@H]1C3([C@@H]1C[C@]3(O)[C@H](OC(=O)c5ccccc5)[C@@H]1[C@]4(OC(C)=O)[C@@H](O)[C@@H]3OC)[C@H](OC)C[C@H]2O`, the Potency result was “inactive”.
On to `CN1CCc2cccc(Cl)c2CC1`, for which the Potency entry is “inactive”.
As to `NCC(O)c1cc(O)c(O)cc1F` (stereo not given), the Potency result was “inactive”.
In the case of `C[C@H](N)CN1CCc2ccc(Br)cc21`, the Potency entry was “inactive”.
For the compound `NC(=O)c1ccc(OCC(O)CN2CC=C(c3ccc(F)cc3)CC2)cc1` (stereo not given), the Potency result is “inactive”.
Same read-out and setting: as for `CCN(CCCl)Cc1ccccc1Br`, the entry is “inactive”; as for `C=CCN1CC[C@]23c4c5ccc(O)c4O[C@@H]2/C(=N/N=C2\CC[C@@]4(O)C6Cc7ccc(O)c8c7[C@@]4(CCN6CC=C)[C@@H]2O8)CC[C@@]3(O)C1C5`, “inactive”; as for `CC(=O)NBr`, “inactive”.
For the compound `CCCN1CCC[C@@H](c2cccc(O)c2)C1`, the Potency result is “inactive”.
Consider `COc1cc(CC(C)N)c(OC)cc1I` (stereo not given), for which the Potency result was “inactive”.
For the compound `CNc1ccc2oc(C[C@H]3O[C@@]4(CC[C@H]3C)O[C@H]([C@H](C)C(=O)c3ccc[nH]3)[C@H](C)C[C@H]4C)nc2c1C(=O)O`, the Potency is 7.08 µM (active).
On the same count and under the same terms, as for `CC(=O)c1c(O)c(C)c(O)c(Cc2c(O)c3c(c(C(=O)/C=C/c4ccccc4)c2O)OC(C)(C)C=C3)c1O`, the entry is “inactive”; as for `C[C@H](N)Cc1cccc(C(F)(F)F)c1`, “inactive”.
For the compound `NC(=O)COc1c(F)cc(SCCNS(=O)(=O)c2ccccc2)cc1F`, the Potency result was “inactive”.
`CC(C)(C)c1o[nH]c(=O)c1CC(N)C(=O)O` (stereo not given): the Potency entry is “inactive”.
For `C[C@@H]1[C@@H]2Cc3ccc(O)cc3[C@@]1(C)CCN2CC1CC1`, the Potency result was “inactive”.
As for `NC(Cc1ccc(N(CCCl)CCCl)cc1)C(=O)O` (stereo not given), the Potency entry is “inactive”.
Consider `CC(N)c1cccc(Cl)c1Cl` (stereo not given), for which the Potency result is “inactive”.
For `NNC(=O)c1ccc(O)cc1`, the Potency result was “inactive”.
Turning to `C[N+]1(C)CCN(c2ccccc2)CC1`, the Potency entry is “inactive”.
Consider `CCCN(CCC)C1CCc2cccc(O)c2C1` (stereo not given), for which the Potency result was “inactive”.
As for `CN(C(=O)Cc1ccc(Cl)c(Cl)c1)C(CN1CCCC1)c1cccc(OCC(=O)O)c1` (stereo not given), the Potency result was “inactive”.
`C[N+](C)(C)CC#CCN1CCCC1=O`: the Potency result is “inactive”.
In the case of `COc1ccc2[nH]cc(CCN)c2c1`, the Potency entry was “inactive”.
Consider `COc1ccc2c(c1)C13CCCCC1C(C2)N(C)CC3` (stereo not given), for which the Potency result was “inactive”.
On the same count and under the same terms, as for `COc1ccc(OC)c(C(O)C(C)N)c1` (stereo not given), the entry is “inactive”.
